# Test results published in PubChem BioAssay.
# Activity calls are given as the source filed them.
# Assays:
# Albumin (Bos taurus) = Albumin (Bos taurus) (UniProt P02769); experiment: compounds binding labelled BSA control protein – biochemical, small-molecule microarray, Alexa647 label, 635/667 nm fluorescence, artefact control for SMM control protein annotation, profiling panel (AID 1118); settings: BSA-A647 binding, fluorescence 635 nm, higher = more signal;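 note: score merges 667 nm emission intensity and signal-to-noise per printed compound spot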
# Chain of Albumin (Bos taurus) (P02769 whole entry, looked up): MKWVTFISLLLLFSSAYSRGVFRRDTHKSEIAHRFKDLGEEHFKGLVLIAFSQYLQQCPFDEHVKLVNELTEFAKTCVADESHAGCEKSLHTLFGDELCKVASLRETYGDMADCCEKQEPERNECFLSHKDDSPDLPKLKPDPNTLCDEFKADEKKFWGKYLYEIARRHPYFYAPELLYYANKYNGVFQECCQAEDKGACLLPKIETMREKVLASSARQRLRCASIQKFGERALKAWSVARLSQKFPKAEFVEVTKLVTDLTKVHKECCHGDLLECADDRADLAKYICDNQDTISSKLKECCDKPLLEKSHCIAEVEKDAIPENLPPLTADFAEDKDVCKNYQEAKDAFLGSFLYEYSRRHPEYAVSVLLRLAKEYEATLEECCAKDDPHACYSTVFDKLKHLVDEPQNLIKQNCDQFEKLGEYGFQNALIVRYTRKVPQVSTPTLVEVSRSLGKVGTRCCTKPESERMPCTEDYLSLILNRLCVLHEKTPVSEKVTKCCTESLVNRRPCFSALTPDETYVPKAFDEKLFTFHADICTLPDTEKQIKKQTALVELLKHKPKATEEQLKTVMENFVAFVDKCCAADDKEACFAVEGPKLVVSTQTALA
# [1] = probe aXIP binding to arrayed compounds – biochemical, NeuroSMM set, 635/667 nm fluorescence, primary screen (AID 1119); settings: small-molecule microarray, higher = more signal, called active from +8 up or from −8 down;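 note: probe is the protein aXip251-270 applied at 1 µg/mL to compound-printed slides; binding of probe to printed compounds measured as 667 nm fluorescence plus signal to noise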
# [2] = probe aNOTCH3 binding on compound microarray – biochemical, small-molecule microarray, 635/667 nm fluorescence, primary screen (AID 1120); settings: higher = more signal;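 note: probe is a biotin-tagged antibody raised against NOTCH3 rather than NOTCH3 protein; score merges spot fluorescence near 667 nm with spot signal to noise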
# [3] = probe aNOTCH2 binding on compound microarray – biochemical, small-molecule microarray, 635/667 nm fluorescence, primary screen (AID 1121); settings: higher = more signal;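 note: score merges feature fluorescence read at 667 nm with its signal to noise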
# [4] = target: Carbonic anhydrase 2 (Homo sapiens) (UniProt P00918); experiment: compounds binding carbonic anhydrase 2 – biochemical, small-molecule microarray, Alexa647-labelled CAII, profiling panel (AID 1122); settings: CAII-A647 binding fluorescence, higher = more signal
# [5] = COS7 lysate on small-molecule microarray, probe aHis, 635 nm (AID 1123); settings: COS7 cell lysate, fluorescence, higher = more signal;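 note: z-score combines 667nm fluorescence intensity with signal-to-noise per printed compound spot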
# [6] = probe aLAP1 signal on lysate-treated microarray – cell lysate, small-molecule microarray, COS7 lysate, primary screen (AID 1124); settings: probe aLAP1, fluorescence, higher = more signal;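 note: lysate comes from COS7 cells expressing LAP1 and is applied at 0.3 µg/mL; score merges spot fluorescence near 667 nm with signal-to-noise over triplicate slides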
# Sam68 (KHDRBS1) = experiment: compounds binding KHDRBS1 protein – biochemical, small-molecule microarray, 635 nm fluorescence, primary screen (AID 1125); settings: higher = more signal;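 note: score merges 667 nm channel intensity with signal to noise over triplicate slides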
# [7] = system: Chordin-like protein 2 (CHRDL2); experiment: compounds binding chordin-like 2 – biochemical, small-molecule microarray, 635 nm fluorescence, primary screen (AID 1126); settings: fluorescence 635 nm, higher = more signal;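 note: printed compound slides probed with Chrdl2 protein at 4 µg/mL for 1 h at 4 C; score merges 667 nm emission intensity with signal to noise over three replicate slides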
# [8] = target: Concanavalin-A (Canavalia ensiformis) (UniProt P02866); experiment: compounds binding concanavalin A lectin – biochemical, small-molecule microarray, Alexa647 label, 635 nm, artefact control for SMM control protein annotation, primary screen (AID 1127); settings: ConA-A647 binding fluorescence, higher = more signal;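 note: z combines 667 nm emission intensity with signal-to-noise across three replicate slides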
# Chain of Concanavalin-A (Canavalia ensiformis) (P02866 whole entry, looked up): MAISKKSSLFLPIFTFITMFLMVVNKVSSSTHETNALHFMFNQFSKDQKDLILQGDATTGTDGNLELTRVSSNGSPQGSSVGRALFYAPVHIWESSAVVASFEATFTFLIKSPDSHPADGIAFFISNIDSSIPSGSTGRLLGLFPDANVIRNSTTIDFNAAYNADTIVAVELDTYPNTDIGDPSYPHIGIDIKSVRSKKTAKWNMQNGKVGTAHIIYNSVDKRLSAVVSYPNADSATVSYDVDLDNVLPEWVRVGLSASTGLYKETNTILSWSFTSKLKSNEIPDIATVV
SMILES,composite z-score (Albumin (Bos taurus)),composite Z-score [1],composite z-score [2],composite z-score [3],composite z-score [4],composite z-score [5],composite z-score [6],composite z-score (Sam68 (KHDRBS1)),composite z-score [7],composite z-score [8]
Cc1cc(C)c(C(O)C2C=CC3C(=O)N(C)C(=O)C3N2Nc2ccccc2)c(C)c1 (stereo not given),0.72,2.43 (inactive),1.35,0.818,0.784,1.2,0.781,0.485,0.452,0.143
COC(=O)c1ccc(C(O)C2C=CC3C(=O)N(c4ccccc4)C(=O)C3N2Nc2ccc(C#N)cc2)o1 (stereo not given),0.887,-0.336 (inactive),0.0282,-0.0878,0.436,2.85,0.387,0.735,0.0997,0.635
O=C1C=CC(=O)[C@@H]2CC(COc3ccccc3)=C3[C@@H](CCc4ccccc4)OB(O)C[C@@H]3[C@H]12,-0.182,0.155 (inactive),-0.0647,-0.219,-0.0292,0.113,-0.17,0.359,0.299,0.238
C[C@H]1NC(=O)[C@H](Cc2ccccc2)NC(=O)[C@@]23C(=O)N[C@@H](Cc4ccccc4)C2[C@H](C)[C@@]2(C)O[C@H]2C3/C=C/C/C=C\CNC1=O (stereo not given in full),-1.45,0.572 (inactive),-0.15,-0.118,-0.0479,-1.21,0.0584,-1.69,0.417,-1.44
CN1CCC(CCCO)=CC1c1ccc(CN2CCCC2)cc1 (stereo not given),-0.225,-0.554 (inactive),0.29,0.0088,0.665,1.46,0.714,1.32,1.5,0.776
COC(=O)C(CC#Cc1ccc2c(c1)[C@]1(C(=O)N2)[C@H](c2ccc(OCCO)cc2)N2[C@H](c3ccccc3)[C@H](c3ccccc3)OC(=O)[C@H]2[C@@H]1C(=O)NC[C@H](O)c1ccccc1)C(=O)OC,0.819,0.0996 (inactive),0.0556,-0.115,0.497,1.97,-0.131,1.29,-0.28,1.14
CCCCC=C[C@@H](NC(=O)c1cccs1)c1ccccc1,0.84,-0.544 (inactive),0.0435,-0.0116,0.251,1.35,0.369,0.839,-0.406,0.499
CC(C)NC(=O)[C@@H]1c2ccccc2C(=O)N(Cc2ccccc2Cl)[C@H]1c1ccc(CO)cc1,0.07,0.757 (inactive),-0.205,-0.121,0.651,1.29,0.661,1.03,-0.296,-0.0903
COC(=O)[C@@]1(Cc2ccccc2)[C@H]2c3cc(C(=O)N4CCCC4)n(C)c3C[C@H]2CN1C(=O)c1ccccc1,1.06,0.363 (inactive),0.347,-0.138,0.912,2.35,0.711,-0.0981,-1.18,1.07
CC(C)CNC(=O)[C@@]1(c2ccc([N+](=O)[O-])cc2)CC(=O)N(CC23CC4CC(CC(C4)C2)C3)[C@@H]1c1ccc(CO)cc1,0.152,0.0585 (inactive),0.157,0.014,0.523,1.42,1.15,1.04,0.201,0.73
O=C/C=C/c1ccc(Cl)cc1,-1.04,0.411 (inactive),-0.186,-0.127,-0.457,-0.267,-0.565,-1.01,0.0502,-0.184
COC(=O)C[C@@H]1C[C@H](C)[C@]2(O1)C(=O)N(Cc1ccccc1)c1ccc(NC(C)=O)cc12,-0.211,-0.209 (inactive),-0.116,-0.185,-0.153,0.117,-0.0791,-0.506,0.343,0.0104
CCOC(=O)[C@H]1C[C@H]2O[C@@]23C[C@H]1C(=O)N1CCCC1[C@@H]3O[Si](C)(C)C(C)(C)C (stereo not given in full),-0.505,0.545 (inactive),0.0203,-0.102,-0.123,0.178,-0.244,-0.445,-0.694,-1.61
CC(C)C(=C=CC[C@H](O)c1ccccc1OCCO)C[C@H](O)c1ccccn1,0.161,0.41 (inactive),0.395,-0.0488,0.632,0.559,1.61,0.861,-0.161,-0.0625
C=C[C@@H](COC(C)=O)N(Cc1ccc([N+](=O)[O-])cc1)S(=O)(=O)c1ccc(Br)cc1,0.812,0.181 (inactive),-0.0647,-0.0089,0.448,0.432,0.442,0.573,0.241,1.11
CCCC[C@@H]1C[C@H]1[C@@H](NC(=O)c1ccc(-c2ccccc2)cc1)c1ccc(-c2ccccc2)cc1,-0.0732,-0.254 (inactive),-0.0072,-0.0795,0.0853,0.468,-0.113,0.287,1.42,-0.142
NCCCCCNC(=O)[C@H]1C[C@H]2C(=O)NCC(=O)N2[C@H]1c1cccc(OCCO)c1,0.0356,0.131 (inactive),0.204,-0.136,0.429,1.12,0.391,1.32,0.636,1.16
